Test results as given in PubChem BioAssay AID1159580 (chemical genetic matrix, 2015).
Out of some 5,500 compounds screened, about 2,000 (36%) were called active. Roughly 18% stayed inconclusive and do not appear here. No stated cut-off is given here; in the data, active means normalized growth mostly below about 0.91 (no sharp cut-off); inconclusive means no clear call, values can overlap the other calls; inactive means mostly above about 0.92. The list shows a part of the results.

Experiment: chemical genetic growth profiling, strain panel (AID 1159580);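 further: tested at 20 µM; growth read once vehicle control cultures reached saturation at 30 °C; 1 = growth at the plate median or of vehicle wells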
Settings: S. cerevisiae deletion strains, growth OD

Measured: normalized growth

C=C(C)C1(O)OC(=O)C=C1OC (stereo not given)
inactive: locus YBR021W, strain FUR4, stronger effect = lower value 0.995 | locus YBR229C, strain ROT2, stronger effect = lower value 0.944 | locus YCL029C, strain bik1, stronger effect = lower value 0.977 | locus YDL035C, strain GPR1, stronger effect = lower value 0.987 | locus YDL074C, strain BRE1, stronger effect = lower value 1.01 | locus YDL101C, strain DUN1, stronger effect = lower value 0.994 | locus YDL185W, strain tfp1, stronger effect = lower value 0.968 | locus YDL192W, strain arf1, stronger effect = lower value 0.984 | locus YDR101C, strain arx1, stronger effect = lower value 1 | locus YDR150W, strain NUM1, stronger effect = lower value 0.986 | locus YDR162C, strain NBP2, stronger effect = lower value 0.961 | locus YDR318W, strain mcm21, stronger effect = lower value 0.981 | locus YDR388W, stronger effect = lower value 0.997 | locus YDR502C, strain sam2, stronger effect = lower value 0.996 | locus YEL061C, strain CIN8, stronger effect = lower value 0.989 | locus YER110C, stronger effect = lower value 0.991 | locus YER155C, strain BEM2, stronger effect = lower value 0.996 | locus YER167W, strain BCK2, stronger effect = lower value 0.978 | locus YGL078C, strain dbp3, stronger effect = lower value 0.991 | locus YGL086W, strain mad1, stronger effect = lower value 1.03 | locus YGL248W, strain PDE1, stronger effect = lower value 0.978 | locus YGR078C, strain PAC10, stronger effect = lower value 1.03 | locus YGR135W, strain pre9, stronger effect = lower value 0.983 | locus YGR252W, strain gcn5, stronger effect = lower value 0.98 | locus YHR030C, strain SLT2, stronger effect = lower value 0.981 | locus YHR079C, strain IRE1 (second series), stronger effect = lower value 0.986 | locus YHR094C, strain hxt1, stronger effect = lower value 0.983 | locus YHR129C, strain ARP1, stronger effect = lower value 0.985 | locus YHR200W, strain rpn10, stronger effect = lower value 0.994 | locus YIL066C, strain RNR3, stronger effect = lower value 0.965 | locus YIL073C, strain SPO22, stronger effect = lower value 0.978 | locus YIL125W, strain kgd1, stronger effect = lower value 0.98 | locus YIR030C, strain dcg1, stronger effect = lower value 0.986 | locus YJL095W, strain BCK1, stronger effect = lower value 1.06 | locus YJL134W, strain LCB3, stronger effect = lower value 0.981 | locus YJL168C, strain set2, stronger effect = lower value 0.992 | locus YJL187C, strain SWE1 (second series), stronger effect = lower value 1 | locus YJR043C, strain POL32, stronger effect = lower value 0.948 | locus YJR075W, strain HOC1, stronger effect = lower value 1.03 | locus YKL009W, strain mrt4, stronger effect = lower value 1.01 | locus YKL068W, stronger effect = lower value 0.965 | locus YKL085W, strain MDH1 (second series), stronger effect = lower value 0.962 | locus YKL085W, strain MDH1, stronger effect = lower value 0.962 | locus YKL190W, strain CNB1, stronger effect = lower value 1 | locus YKR001C, strain vps1, stronger effect = lower value 0.995 | locus YLR039C, strain RIC1, stronger effect = lower value 0.963 | locus YLR058C, strain SHM2, stronger effect = lower value 0.97 | locus YLR102C, strain apc9, stronger effect = lower value 0.99 | locus YLR262C, strain YPT6, stronger effect = lower value 0.918 | locus YLR268W, strain sec22, stronger effect = lower value 1.04 | locus YLR330W, strain CHS5, stronger effect = lower value 0.992 | locus YLR342W, strain FKS1 (second series), stronger effect = lower value 0.985 | locus YLR371W, strain rom2, stronger effect = lower value 0.97 | locus YLR418C, strain cdc73, stronger effect = lower value 0.964 | locus YML016C, strain PPZ1, stronger effect = lower value 0.978 | locus YML032C, strain rad52, stronger effect = lower value 0.975 | locus YML124C, strain tub3, stronger effect = lower value 0.984 | locus YMR078C, strain ctf18, stronger effect = lower value 0.991 | locus YMR223W, strain ubp8, stronger effect = lower value 0.992 | locus YMR263W, strain SAP30, stronger effect = lower value 1.01 | locus YMR307W, strain GAS1, stronger effect = lower value 0.947 | locus YNL067W, strain RPL9B, stronger effect = lower value 1.03 | locus YNL128W, strain TEP1, stronger effect = lower value 0.997 | locus YNL153C, strain GIM3, stronger effect = lower value 1.02 | locus YNL233W, strain BNI4, stronger effect = lower value 1.04 | locus YNL250W, strain rad50, stronger effect = lower value 0.958 | locus YNL271C, strain bni1, stronger effect = lower value 0.989 | locus YNL298W, strain CLA4, stronger effect = lower value 1.02 | locus YNL307C, strain MCK1, stronger effect = lower value 0.999 | locus YNL322C, strain KRE1, stronger effect = lower value 0.98 | locus YNR052C, strain pop2, stronger effect = lower value 1.01 | locus YOL006C, strain TOP1, stronger effect = lower value 1.05 | locus YOL012C, strain htz1 1.2 | locus YOL147C, strain pex11, stronger effect = lower value 0.991 | locus YOR061W, strain CKA2, stronger effect = lower value 0.964 | locus YOR069W, strain VPS5, stronger effect = lower value 0.985 | locus YOR136W, strain idh2, stronger effect = lower value 1 | locus YOR144C, strain elg1, stronger effect = lower value 0.981 | locus YOR184W, strain ser1, stronger effect = lower value 0.973 | locus YOR316C, strain cot1, stronger effect = lower value 0.994 | locus YPR119W, strain clb2, stronger effect = lower value 0.987 | locus YPR141C, strain kar3, stronger effect = lower value 0.977 | locus YPR163C, strain tif3, stronger effect = lower value 0.99 | locus YPR167C, strain met16, stronger effect = lower value 0.992 | strain wtn01, stronger effect = lower value 1.02
